# High-throughput results deposited in PubChem by National Center for Advancing Translational Sciences (NCATS).
# FLuc counter: inhibits or activates purified firefly luciferase, miR-21 counter-screen; P08659; purified FLuc, Km substrates, luminescence inhibition; Potency, µM (doses to about 57.5 µM), for the others: at the top dose activity change, negative = inhibition, hits mostly inhibitors; 360,000 compounds, 6.9% hits;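 note: plate controls were vehicle for no effect and reference inhibitor for full effect; nearly all actives have a fitted effect of over 55% in size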
# Target sequence (P08659 whole entry, looked up): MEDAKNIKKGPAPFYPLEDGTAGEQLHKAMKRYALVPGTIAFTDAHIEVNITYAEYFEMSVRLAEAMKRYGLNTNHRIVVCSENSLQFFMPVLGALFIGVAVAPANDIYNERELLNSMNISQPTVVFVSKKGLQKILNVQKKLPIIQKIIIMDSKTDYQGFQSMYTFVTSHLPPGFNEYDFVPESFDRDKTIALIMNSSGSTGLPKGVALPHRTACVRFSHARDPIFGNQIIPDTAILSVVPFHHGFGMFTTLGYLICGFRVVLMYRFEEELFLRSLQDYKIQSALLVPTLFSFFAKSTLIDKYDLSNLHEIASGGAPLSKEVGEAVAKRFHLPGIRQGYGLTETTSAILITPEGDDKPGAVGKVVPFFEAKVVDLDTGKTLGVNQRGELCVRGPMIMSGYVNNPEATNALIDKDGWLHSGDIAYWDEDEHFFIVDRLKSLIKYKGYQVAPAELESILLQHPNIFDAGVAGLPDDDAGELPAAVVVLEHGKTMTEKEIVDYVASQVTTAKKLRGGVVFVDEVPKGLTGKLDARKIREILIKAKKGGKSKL
#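 Biochemical qHTS of compounds, final roughly 60 µM downward over six points, against 10 nM purified firefly luciferase using Km concentrations of substrates (10 uM D-luciferin, 10 uM ATP) in Tris acetate pH 7.5 buffer; luminescence output.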
# ELG1 genotox: inducers of genotoxicity in HEK293T ELG1-luciferase cells | HEK293T ELG1-luciferase reporter, luminescence, 16 h | Potency, µM (titrated, usually from 46 µM), for the others: at the top dose activity change, positive = activation, usual class: activators | 330,000 compounds, 1.3% hits; note: % of control where 0% means no effect; nearly all actives have a fitted effect of over 60% in size
#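 After overnight (16 hr) compound treatment at 37 °C, ELG1-luciferase HEK293T cells were lysed with ONE-Glo; luminescence quantified 30 min later at room temperature.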
# NPC1 promoter act: NPC1 promoter activation | Huh7 NPC1 promoter luciferase reporter, 24 h | Potency, µM (top dose mostly 9.22 µM), for inactives: top-dose activation, actives largely listed as activators | 320,000 compounds, 2.4% hits | AID 485313; note: % of control where 0% means no effect; nearly all actives have a fitted effect of over 60% in size
#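 Huh7 cells stably carrying NPC1 promoter–luciferase, plated in Opti-MEM with 10% FBS for 2 h, were exposed to compound in DMSO for 24 h at 37 °C; luciferase reagent was added for 10 min and luminescence read.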
# SMN2 splice up: enhancers of SMN2 splice variant expression. HEK293 SMN2-luciferase splicing reporter, luminescence, 30-36 h. Potency, µM (titrated, usually from 46.1 µM), without a hit: top-dose activity change, positive = activation, usual class: activators. 210,000 compounds, 2.8% hits. AID 1458; note: % of control where 0% means no effect; nearly all actives have a fitted effect of over 55% in size
#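 HEK293 cells carry an SMN2 minigene-luciferase reporter in which exon 7 inclusion puts luciferase in frame. Cells were seeded at 2000 cells/well, attached for 10-12 hours, then exposed to compounds for 30-36 hours at 37C before ONE-Glo luminescence.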
# Rab9 prom act: Rab9 promoter activation; 320,000 compounds, 2.8% hits; Potency, µM (top dose mostly 9.22 µM), without a hit: at the highest dose activation, negative = inhibition, usual class: activators; Huh7 Rab9 promoter-luciferase reporter, luminescence, 24 h; note: % of control where 0% means no effect; nearly all actives have a fitted effect of over 60% in size
#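 Promoter activation is measured as luciferase luminescence in Huh7 cells stably transfected with a Rab9 promoter–luciferase construct, following 24 h compound exposure at 37 °C and 10 min reagent incubation at ambient temperature.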
# * marks the source's active call; other numbers are inactive results; ? = inconclusive; / = no result given; ! = not confirmed by another sample; [ ] = another dose, or the depositor's remark. This is a sample that favours compounds with a hit; in the whole collection about 7.4% have one here. Calls come from the whole dose curve; as a rule, active = well fitted curve in the direction sought with a large enough effect; inconclusive = small, poorly fitted or top-dose-only effect, or another doubt; inactive = no such curve, though single readings can be large; an effect the other way counts as inactive or inconclusive. Potency is the fitted concentration of half-maximal effect.
SMILES,FLuc counter,ELG1 genotox,NPC1 promoter act,SMN2 splice up,Rab9 prom act
COC(=O)c1ccc(COc2ccc(C(C)(C)C)cc2)o1,17µM*,?,0.71µM*,/,0.35µM*
C[C@@](N)(/C=C\c1ccccc1)C(=O)O,/,/,/,-5%[9.22 µM],/
C=C[C@@]1(C)CC[C@H](O)[C@H]2C(=O)CCC[C@@H]21,/,/,/,-10%,/
CCc1nnc(NC(=O)c2ccc(Br)o2)s1,?,13%,18%,/,?
Cc1cc(=O)oc(C)c1C(=O)Nc1ccc(N(C)C)cc1,4%,1%,-3%,/,-2%
O=S(=O)(Nc1cccc(-c2ccc(N3CCCC3)nn2)c1)c1cc(F)ccc1F,6µM*,/,/,/,/
CCOC(=O)c1sc(NC(=O)c2sccc2C)cc1C,1.7µM*,2.6µM*,0.63µM*,6.3µM*,0.56µM*
CC(C)(C)C(=O)Nc1nc2c(s1)CN(Cc1ccccc1)CC2,?,?,?,?,3.2µM*
COc1ccc(CCC(=O)NC2CC(=O)N(c3ccc(C)c(C)c3)C2)cc1 (configuration not stated),4%,/,/,/,/
CCn1c(/C=N/Nc2ccc(C(=O)O)cc2)nc2ccccc21,11µM*,1%,15%,3%,-1%
CC(=O)Nc1cccc(NC(=O)CSc2nnc(NC(=O)c3ccco3)s2)c1,19µM*,15%,-4%,/,23%
O=C(CN1c2ccccc2S(=O)(=O)c2ccccc21)Nc1ccccc1Cl,-8%,/,/,/,/
N=c1scc(-c2ccccc2)n1/N=C/c1ccco1,6.7µM*,?,?,?,3.5µM*
CC(C)c1ccc(Nc2cc(C(=O)NC3CCCCC3)c3ccccc3n2)cc1,-4%,/,/,-8%,/
CCN(CCn1cccn1)C(=O)CCc1nnc(CCCc2ccccc2)o1,15µM*,16µM*,?,11µM*,2.8µM*
Cc1ccc2oc(-c3ccc(NC(=O)CC(C)C)cc3)nc2c1,0.76µM*,2.3µM*,0.28µM*,?,?
Cc1cc(C)c2oc(-c3cccc(NC(=O)COc4ccc([N+](=O)[O-])cc4)c3)nc2c1,1%,/,/,-11%,/
CC(=O)c1cccc(Nc2nc(-c3ccccc3)cs2)c1,3.4µM*,?,3.2µM*,11µM*,1.3µM*
O=S(=O)(Nc1cccc(-c2ccc(N3CCCC3)nn2)c1)c1ccc(F)c(C(F)(F)F)c1,19µM*,/,/,/,/
O=C(Nc1ccc(F)cc1)c1ccc(-n2cnc3cccnc32)cc1,-2%,/,/,/,/
O=C(O)c1ccc(/C=C/c2ccc3cccc(O)c3n2)cc1,2.4µM*,?,3.5µM*,22µM*,3.5µM*
COC(=O)CSc1nnc(-c2c[nH]c3ccccc23)o1,15µM*,2%,-4%,/,-1%
COc1ccc(-c2nc3ccccc3n2OCC(=O)O)cc1,3µM*,?,9%,/,19%
Cc1ccc(NC(=O)C2=C(O)c3ccccc3N(C)S2(=O)=O)cc1,15µM*,0%,0%,17%,3%
COc1cccc(CNC(=O)c2cccc(NC(=O)C3=C(C)OCCS3)c2)c1,?,-6%,-2%,/,6%
SMILES,FLuc counter,ELG1 genotox,NPC1 promoter act,SMN2 splice up,Rab9 prom act
COc1ccc(-c2csc(-n3cccn3)n2)cc1,3.8µM*,?,2.5µM*,/,1.4µM*
O=C(Nc1ccc2nc(-c3cccs3)[nH]c2c1)c1cccs1,-9%[2.3 µM],6%,13%,5%,28%
COc1ccc(CCNC(=O)c2nn(-c3ccc(C)cc3)c(=O)c3c2c2ccccc2n3C)cc1OC,3%,/,/,-8%,/
COc1ccc(CC(=O)NCc2nnc(SCC(=O)Nc3cccc(F)c3)n2C)cc1,15µM*,0%,0%,5%,-8%
C=CCn1c(=O)c2ccccc2n2c(SCC(=O)O)nnc12,0%,0%,3%,/,0%
CN1CCN(C(=O)c2cccc(COc3cc(Cl)ccc3Cl)c2)CC1,?,?,3.2µM*,10µM*,1.1µM*
COc1ccc(NC(=O)CN(C)S(=O)(=O)c2ccc3c(c2)CCCN3C(C)=O)cc1Cl,-13%,/,/,/,/
NC(=O)/N=N/C(N)=O,/,/,/,-10%,/
Cc1cc2n(n1)C(c1ccco1)Nc1ccccc1-2 (configuration not stated),0%,3%,-6%,-2%,1%
C/C(=N\Nc1cc(C)nc(-c2ccccc2O)n1)c1ccccc1,9.5µM*,-8%,-1%,-21%,-3%
COc1cc(OC)cc(-c2nc3ccccc3s2)c1,8.5µM*,?,11%,?,13%
CC(=O)c1cccc(NC(=O)Nc2csc3c2CCCC3)c1,17µM*,-7%,-1%,/,2%
CC/C=C/C#N,/,/,/,4%,/
CC(C)(C)NS(=O)(=O)c1cc(C(=O)O)ccc1Cl,-8%,0%,-3%,3%,-4%
Cc1ccc(NC(=O)C2Cc3ccccc3C(=O)O2)cc1 (configuration not stated),?,?,?,89%,?
CCc1ccc(NC(=O)C(=O)NCc2ccccn2)cc1,19µM*,?,?,/,3.5µM*
Cc1ccc(Nc2nc(-c3ccccc3)cs2)nc1,0.38µM*,0.33µM*,0.45µM*,/,0.56µM*
OCCNc1c2ccccc2nc2ccccc12,0%,-7%,-29%,/,-37%
CCN(CC)c1ccc(/C=C2\SC(=O)N(C(C)C)C2=O)o1,19µM*,-21%,28%,/,27%
FC(F)(F)c1ccc(C2=Nc3ccccc3NC(c3cccs3)=N2)cc1,-3%,/,/,-20%,/
Cc1ccccc1Nc1c(-c2ccc(N3CCOCC3)cc2)nc2cccc(C)n12,1.3µM*,/,/,18%,/
CCOC(=O)c1c(NC(=O)c2cc3nc(-c4ccc(OC)cc4)cc(C(F)(F)F)n3n2)sc2c1CCC(C)C2 (configuration not stated),1%,/,/,/,/
COc1ccc(C(=O)Nc2ccc(-c3nnn(CC(=O)N4CCN(C(=O)c5ccco5)CC4)n3)cc2)cc1,13µM*,-7%,2%,-13%,1%
O=C(O)/C=C/C(=O)NCCc1ccccc1,-4%,0%,-2%,-3%,-1%
CC(=O)N1CCOc2cc(S(=O)(=O)Nc3cccc(C(F)(F)F)c3)c(Cl)cc21,-1%,/,-3%,/,-3%
N#C/C(=N\O)c1nc2ccccc2s1,?,-2%,-4%,/,4%
